Consider 90 compounds from PubChem BioAssay AID1962 (The Scripps Research Institute Molecular Screening Center, 2009).

As usually defined, the inhibition is the drop in the measured response relative to a control, in per cent.

Each structure is given as a SMILES string. Out of some 300,000 compounds screened, about 2,500 (0.83%) were called active.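 The calls were made as follows: active = inhibition above the mean of all tested compounds plus 3 SD, set per screening campaign (cut at about 24% in these data); inactive = the rest.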 The full list was thinned out, with actives kept by preference.

The subject of the assay is tRNA 2'-phosphotransferase TPT1 (Candida albicans SC5314). As to the kind of experiment: Candida albicans TPT1 enzyme inhibitors, primary screen, biochemical, fluorescence polarization (AID 1962).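 Also: plate controls were DMSO alone for no effect and ferristatin control at 100 nM for full effect.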 The settings on record: recombinant caTPT1, FP RNA substrate dephosphorylation; at 5 µM; hits give high values. A general note: Polarisation of emitted light reports the rotation of a fluorescent probe.
As for `CCOc1ccc2nc(/N=C/c3nc(-c4ccccc4)oc3O)sc2c1`, the inhibition was 46.7% (active).
In the case of `CCN1CCN(C(=O)Cn2nc(C)n3c(cc4c(OC)cccc43)c2=O)CC1`, the inhibition was 1.92% (inactive).
The result for `O=C(CC1CCCCC1)NCc1ccccc1` reads -1.14% (inactive).
Consider `O=C1NCCn2nc3ccccc3c21`, for which the inhibition is -3.31% (inactive).
Consider `CC(C)(C)C1C/C(=C/c2ccco2)C(=O)/C(=C/c2ccco2)C1` (stereo not given), for which the inhibition is 71.8% (active).
On to `COc1ccc(Cn2c(C)c(C)c(C#N)c2NC(=O)Nc2ccc(F)cc2)cc1`, for which the inhibition was 0.17% (inactive).
As to `CCCCNc1ccc(C(=O)Nc2cccc(C)n2)cc1[N+](=O)[O-]`, the inhibition was 3.18% (inactive).
Consider `COCCn1cnc2c1c(=O)n(CC(=O)NN)c(=O)n2Cc1ccccc1`, for which the inhibition was -3.43% (inactive).
In the case of `COc1ccc(CCNS(=O)(=O)c2cccc3cccnc23)cc1OC`, the inhibition was 1.77% (inactive).
As to `Cc1cccc(N2CCN(C(=O)COCc3cc(-c4ccc5c(c4)OCO5)on3)CC2)c1C`, the inhibition is -0.74% (inactive).
Take `C#CCOCCOCCOCCNc1nc(N2CCN(C(=O)Cn3cc(CCCCN)nn3)CC2)nc(N2CCN(C(=O)[C@H](CCCCN)n3cc(CCC(=O)O)nn3)CC2)n1`: the inhibition was -1.83% (inactive).
The result for `S=C(Nc1cccc(Br)c1)N1CCn2cccc2C1c1cccnc1` (stereo not given) reads 1.48% (inactive).
With `CN1C/C(=C/c2cccs2)C(=O)/C(=C\c2cccs2)C1`, the inhibition was -2.84% (inactive).
The result for `Cc1ccc(-n2c(SCC(=O)NCCC3=CCCCC3)nc3n[nH]c(C)c3c2=N)cc1Cl` reads 0.45% (inactive); that for `COc1ccc(C(=O)Nc2sc(C)c(C)c2CN2CCOCC2)cc1`, 2.12% (inactive); that for `CCOC(=O)c1oc2c(CN3CCN(CCO)CC3)c(O)c(CC)cc2c(=O)c1-c1nc2ccccc2s1`, -0.54% (inactive).
As for `Cc1ccc(N2CCN(c3ccc([N+](=O)[O-])cn3)CC2)c(C)c1`, the inhibition is -2.01% (inactive).
The result for `CS(=O)(=O)c1ccc2c(c1)SC1=NC(=O)/C(=C/c3ccco3)C(=N)N12` reads 62.9% (active).
On to `C#CCOCCOCCOCCNc1nc(N2CCN(C(=O)CCCCCCCCCCNC(=O)[C@H](CCCCN)n3cc(C)nn3)CC2)nc(N2CCN(C(=O)CCCCCCCCCCNC(=O)[C@H](CO)n3cc(CCCSC)nn3)CC2)n1`, for which the inhibition was 0.52% (inactive).
As to `O=C(c1cccc(Br)c1)N1CCN(C2=NS(=O)(=O)c3ccccc32)CC1`, the inhibition is 0.45% (inactive).
As for `CCCCn1c(=O)c(C(C)=O)c(O)c2ccccc21`, the inhibition is 3.63% (inactive).
On to `CC(=O)c1sc(N/N=C\c2ccc(C)cc2)nc1C`, for which the inhibition is 17.2% (inactive).
The result for `O=C(O)C(c1ccccc1)N1C(=O)/C(=C\c2ccc(-c3cccc(Cl)c3)o2)SC1=S` (stereo not given) reads 134% (active); that for `O=C(C1CCCO1)N1CCN(C(=S)NC2CC2)CC1` (stereo not given), -3.35% (inactive).
The result for `CC(C)CCN1NC2(CCC(C)CC2)NC1=S` (stereo not given) reads 2.43% (inactive).
For `CN1CCN(Cc2c(O)ccc3c2oc(=O)c2ccccc23)CC1`, the inhibition is -1.97% (inactive).
Regarding `CO[C@@H]1[C@@H](OC(N)=O)[C@@H](O)C(Oc2ccc3c(O)c(NC(=O)c4ccc(O)c(CC=C(C)C)c4)c(=O)oc3c2C)OC1(C)C` (stereo not given in full), the inhibition is -0.98% (inactive).
As to `O=C(NNc1c2ccccc2nc2ccccc12)c1cc2ccccc2cc1O`, the inhibition is 25.8% (active).
Take `COc1ccc(-n2c(C)cc(C(=O)CN3C(=O)NC4(CCc5ccccc54)C3=O)c2C)cc1` (stereo not given): the inhibition is -8.74% (inactive).
Regarding `Cc1sc2nc(CSCC(=O)Nc3c(Cl)cccc3Cl)[nH]c(=O)c2c1C`, the inhibition is 17.1% (inactive).
The result for `Cc1ccc2[nH]c(=O)c(CN3CCCCC3)c(-c3ccccc3)c2c1` reads 31.4% (active); that for `CCCOc1ccc(Cn2c(O)cc(=O)[nH]c2=O)cc1`, 48.6% (active).
The result for `Cc1cc(C)nc(N/N=C/c2ccc([N+](=O)[O-])o2)n1` reads -2.07% (inactive); that for `Nc1ccc(C(=O)Nc2ccccc2N)cc1`, -2.37% (inactive); that for `O=[N+]([O-])c1ccc(N=Cc2c(O)ccc3ccccc23)cc1`, 3.33% (inactive).
The result for `Cc1cc(/C=N/NC(=O)c2cccnc2)c(C)n1CC(C)C` reads -3.6% (inactive); that for `CCCCN(CCCC)CCNC(=O)CN1C(=O)COc2ccc(S(=O)(=O)N3CCOCC3)cc21`, -4.55% (inactive).
Consider `CN1C(=O)/C(=C\c2ccc(-c3ccccc3)o2)SC1=S`, for which the inhibition was 47% (active).
The result for `Cc1c(C(=O)N2CCCc3ccccc32)oc2ccccc12` reads -2.42% (inactive).
The result for `O=C(c1c(F)cccc1Cl)N1CCN(c2ccccn2)CC1` reads 0.41% (inactive); that for `Cc1ccc(Sc2ccncc2S(N)(=O)=O)cc1`, 0.2% (inactive).
As to `CCOC(=O)C(C)N(c1ccccc1Cl)S(C)(=O)=O` (stereo not given), the inhibition is 0.94% (inactive).
The result for `CCc1ccc(C(CNc2nc(C(F)(F)F)nc3ccccc23)N(C)C)cc1` (stereo not given) reads -2.4% (inactive); that for `Cc1ccc(Cl)c(NC(=O)CN(C)CC(=O)Nc2ccc(F)c(F)c2F)c1Cl`, 2.01% (inactive); that for `COC(=O)c1[nH]c2cccc(C)c2c1NC(=O)CN1CCCc2ccccc21`, 29% (active).
Take `COc1ccc(CC2c3cc(OC)c(OC)cc3CC[N+]2(C)CCC(=O)OCCCCCOC(=O)CC[N+]2(C)CCc3cc(OC)c(OC)cc3C2Cc2ccc(OC)c(OC)c2)cc1OC` (stereo not given): the inhibition is 0% (inactive).
For `CCOc1ccc(OCc2ccc(C(=O)Nc3cccc(C)n3)o2)cc1`, the inhibition was -2.96% (inactive).
For the compound `COC(=O)c1[nH]c2ccccc2c1NC(=O)CN1CCCc2ccccc21`, the inhibition was 11.9% (inactive).
On to `COc1ccc(C(=O)NC2CC2)cc1OC1CCN(Cc2ccc(SC)cc2)CC1`, for which the inhibition is -0.85% (inactive).
In the case of `Cc1ccc(Cc2nnc(SCC(=O)Nc3ccccc3C)[nH]c2=O)cc1`, the inhibition is 1.69% (inactive).
The result for `CC1CCN(C(=O)c2ccc3c(c2)NC(=O)CN3)CC1` reads 147% (active).
The result for `COc1cccc(OC)c1C(=O)Nc1sc2c(c1C(N)=O)CCCC2` reads -0.1% (inactive).
The result for `CCOc1cc(-c2cc(-c3ccc(NC(C)=O)cc3)nc(N)c2C#N)ccc1O` reads 2.32% (inactive); that for `N#C/C(=C\c1ccc(N2CCOCC2)o1)C(=O)N1CCOCC1`, 153% (active).
Regarding `COCC(=O)Nc1c(I)c(C(=O)NCC(O)CO)c(I)c(C(=O)N(C)CC(O)CO)c1I` (stereo not given), the inhibition is 1.86% (inactive).
The result for `CN(C)c1ccc(-n2cccc2/C=C2/SC(=Nc3ccc(F)cc3)NC2=O)cc1` reads 0.75% (inactive); that for `COc1ccc2c(c1)CCNC2Cc1ccc(OC)c(O)c1` (stereo not given), -2.2% (inactive).
The result for `CNc1nc2c(C)cccn2c(=O)c1C=Nc1ccc(OC)cc1` reads 1.1% (inactive).
Turning to `COc1ccc(C2=NN(C(=O)c3cccnc3)C(c3ccccc3)C2)cc1` (stereo not given), the inhibition was 3.29% (inactive).
Regarding `COc1ccc(C(=O)CC(=O)c2ccc(C)cc2)c(O)c1`, the inhibition is -1.28% (inactive).
The result for `Cc1ccc(Nc2nc(Cl)c(C=O)s2)cc1` reads 54.2% (active); that for `CCC1C/C(=C/c2cccs2)C(=O)/C(=C/c2cccs2)C1` (stereo not given), 14.5% (inactive).
The result for `COc1cc(=O)[nH]c(=O)n1C(=O)Cc1ccccc1` reads 1.99% (inactive).
On to `CCOc1cc(/C=C2/C(=N)N3OC(C)=CC3=NC2=O)ccc1OC`, for which the inhibition was 6.06% (inactive).
The result for `Cn1ccc(=NC=C(C#N)C#N)c2ccccc21` reads 25.3% (active).
The result for `Cc1ccc(N2CCN(C(=O)c3cccs3)CC2)c(C)c1` reads -2.58% (inactive).
Turning to `CCSC(C)CC1C/C(=N/O)c2c(C)noc2C1` (stereo not given), the inhibition was -7.78% (inactive).
As to `O=C1CN(C(=O)c2ccccc2F)C(c2ccc(F)cc2)c2cc(F)ccc2N1` (stereo not given), the inhibition is 0.25% (inactive).
For `CC(=O)Nc1ccc(S(=O)(=O)N(C)c2nc3ccccc3nc2Cl)cc1`, the inhibition is -0.11% (inactive).
The result for `CC(CCN1CCN=C1N(C)C)c1ccccc1` (stereo not given) reads 1.38% (inactive).
In the case of `Cc1ccc(C(=O)NCC(=O)OCC(=O)Nc2cccc(S(=O)(=O)N3CCCC3)c2)cc1C`, the inhibition is -0.56% (inactive).
The result for `COc1ccc(NC(=O)c2sccc2SCC#N)cc1` reads -1.53% (inactive); that for `CCn1c(CC(=O)Nc2ccc(C)cc2)nnc1SCC(=O)Nc1nc(C)cs1`, 2.53% (inactive).
For the compound `Cc1nc2sc(C(=O)c3ccccc3)c(N)c2c2c1CCCC2`, the inhibition is -0.9% (inactive).
The result for `CC(=O)Nc1cccc(Oc2cc(C#N)c(C#N)cc2N2CCOCC2)c1` reads -0.51% (inactive); that for `CCOC(=O)c1c(NC(=S)Nc2ccccc2)sc2c1CCN(C)C2`, 53.5% (active); that for `NC1=NC(=O)C(Cc2cccc(Cl)c2)S1` (stereo not given), -2.15% (inactive).
The result for `COc1cc(/C=N/Nc2nc3ccccc3s2)ccc1O` reads -1.42% (inactive); that for `OCC[C@H]1C[C@@H](O)[C@H](O)[C@@]2(OCCc3ccccc32)O1`, 0.6% (inactive); that for `O=C1/C(=C\c2ccsc2)NC(=S)N1c1ccccc1`, 0.45% (inactive).
For `COc1ccccc1CC(=O)NCCc1c[nH]c2ccccc12`, the inhibition was -1.76% (inactive).
The result for `COc1ccc(C2=NOC3(CC(=O)N(c4ccc(Cl)cc4)C3=O)C2)c(OC)c1` (stereo not given) reads -4.26% (inactive); that for `Fc1ccc2nc(Nc3nc4c(s3)CCCC4)sc2c1`, 24.1% (active).
The result for `CCC(=O)N1c2ccc(S(=O)(=O)NCc3ccco3)cc2CC1C` (stereo not given) reads -4.88% (inactive).
Consider `COc1cccc(/C=C(/CC(=O)Nc2ccc(N3CCOCC3)cc2)c2nc3ccccc3s2)c1`, for which the inhibition was 9.31% (inactive).
As to `COc1ccc(/C=C2\SC(=S)N(CCC(=O)Nc3cccc(C(=O)O)c3)C2=O)cc1OC`, the inhibition was 1.59% (inactive).
The result for `CN1C(=O)/C(=C/c2ccco2)SC1=Nc1cccc(C(=O)O)c1` reads -0.91% (inactive).
The result for `COc1cc(/C=C(\C#N)c2nc3c(s2)CC(C)CC3)ccc1O` (stereo not given) reads 128% (active).
As to `C=CCC1=C/C(=C\c2c(N)n3nc(CC(=O)N4CCOCC4)sc3nc2=O)C=C(OC)C1=O`, the inhibition is 37% (active).
Turning to `Cn1c(-c2ccc(C(F)(F)F)cc2)cc2onc(-c3ccccc3)c2c1=O`, the inhibition was 1.56% (inactive).
